Compound activity: PubChem BioAssay, The Scripps Research Institute Molecular Screening Center
hcDAF-12 act = H. contortus DAF-12 nuclear receptor activators, primary screen, cell-based, luminescence, HEK293, lit1-tk-luc reporter; HEK293 hcDAF-12 lit1-tk-luc reporter; 0% DMSO, 100% Δ7-dafachronic acid; activation, % at 6.8 µM; actives 1.4% (n = 370,000);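 active = activation above the mean of all tested compounds plus 3 SD, cut at about 5.5% in these data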;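 note: 100% = response to 3 µM Δ7-dafachronic acid high control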
DAX1 inh-1 = DAX1 (NR0B1) inhibitors, primary screen, cell-based, HEK293, Gal4-DAX1, luciferase luminescence | Nuclear receptor subfamily 0 group B member 1 (Homo sapiens), P51843 | HEK293 Gal4-DAX1 luciferase reporter | inhibition, % at 6.75 µM | actives 0.99% (n = 340,000) | AID 504766, 2011;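 active = inhibition above the mean over all tested compounds plus 3 SD, cut at about 4.2% in these data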;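 note: 0% = DAX1-transfected cells with DMSO and 100% = empty-vector control cells with DMSO; inhibition shows as a rise in luminescence from relieved DAX1 repression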
Target sequence (P51843 207-470 limits assumed): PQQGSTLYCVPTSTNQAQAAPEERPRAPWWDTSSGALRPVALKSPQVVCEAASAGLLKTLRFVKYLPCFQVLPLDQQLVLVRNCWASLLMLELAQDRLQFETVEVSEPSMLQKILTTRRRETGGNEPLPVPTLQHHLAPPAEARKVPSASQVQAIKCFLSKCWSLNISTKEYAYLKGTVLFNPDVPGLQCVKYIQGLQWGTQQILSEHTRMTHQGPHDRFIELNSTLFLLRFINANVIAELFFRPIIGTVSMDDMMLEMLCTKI
ssDAF12 agonist = S. stercoralis DAF-12 nuclear receptor activators, primary screen, cell-based, luminescence, HEK293, GRIP1 co-expression, lit1-tk-luc; Nuclear hormone receptor DAF-12 (Strongyloides stercoralis); activation, % at 6.8 µM; HEK293 ssDAF-12/GRIP1 lit1-tk-luc reporter; % of 3 µM dafachronic acid response; actives 1% (n = 370,000);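 active = activation above the mean over all tested compounds plus 3 SD, cut at about 0.9% in these data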;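 note: 0% = DMSO-only wells and 100% = 3 µM delta7-dafachronic acid wells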
DAX1 inh-2 = DAX1 (NR0B1) inhibitors on StAR promoter, primary screen, cell-based, luminescence, SF-1 (NR5A1), full-length DAX-1; HEK293T StAR-luciferase reporter, SF-1/DAX-1 repression relief; inhibition, % at 6.8 µM; actives 1.1% (n = 370,000); AID 652010, 2013;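 active = inhibition above the mean over all tested compounds plus 3 SD, cut at about 3.6% in these data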;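 note: 0% = DAX-1 cells with DMSO and 100% = cells lacking DAX-1 with DMSO; higher inhibition means more luminescence from relief of DAX-1 repression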
hgDAF12 agonist = H. glycines DAF-12 receptor agonists, primary screen, cell-based, luminescence, HEK293, GAL4 fusion, UAS-luciferase. AID 687014, 2013. HEK293 GAL4-hgDAF12 UAS-luciferase reporter, agonist luminescence; normalized to butyrate control. actives 1.8% (n = 370,000). activation, % at 6.8 µM. Nuclear hormone receptor DAF-12 (Heterodera glycines), GAL4 fusion;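 active = activation above a cutoff set at the mean of all screened compounds plus 3 SD, cut at about 10% in these data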;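 note: 0% = DMSO wells and 100% = sodium butyrate wells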
SMARCA2 activ = SMARCA2 (BRM) function activators, primary screen, cell-based, luminescence, high throughput; activation, % at 9.1 µM; MG213 cells, MMTV-luciferase reporter, dexamethasone, overnight; actives 1% (n = 370,000); in the data active = activation above about 7.8%;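 note: 0% = vehicle wells and 100% = reference activator wells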
SMARCA2 act conf = SMARCA2 (BRM) function activators, confirmation, cell-based, luminescence, triplicate; MG213 cells, MMTV-luciferase with dexamethasone, overnight; MG213 cells expressing E1A, Rb sequestered; DMSO wells 0%, reference activator 100%; AID 652260, 2013; shares compounds with SMARCA2 activ; activation, % at 9.1 µM; actives 30% (n = 3,500);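 active = activation above its plate's cutoff, the mean activation of tested wells plus 3 SD, cut at about 7.9% in these data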
VP16 Luc act = GAL4-VP16 luciferase reporter activation, counter-screen for SMARCA2 (BRM) activator project, cell-based, pG5luc, luminescence, high throughput; shares compounds with SMARCA2 activ; HEK293 GAL4-VP16 pG5luc reporter; scaled: DMSO wells 0%, SAHA wells 100%; activation, % at 9.1 µM; actives 41% (n = 3,500);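 active = activation above the solvent-only control well mean plus 3 SD, averaged across control plates, cut at about 5.2% in these data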
Starred values were filed as active, the others as inactive. The list is not random: actives were taken first. Their share in the collection is about 4.8%.

What do the screens show for `O=C(CC1(C(F)(F)F)OCCO1)Nc1ccc2c(c1)OCO2`?
hcDAF-12 act: -0.5; DAX1 inh-1: 0.5; ssDAF12 agonist: -0.3; DAX1 inh-2: 0.1; hgDAF12 agonist: 2.5; SMARCA2 activ: 0.6

Results for CCOc1ccc(/C=C2\SC(N3CCc4ccccc4C3)=NC2=O)cc1 ?
hcDAF-12 act: 0.1; DAX1 inh-1: -0.5; ssDAF12 agonist: -1.4; DAX1 inh-2: 0.4; hgDAF12 agonist: 3.0; SMARCA2 activ: 9.0*; SMARCA2 act conf: -0.6; VP16 Luc act: 0.8

What do the screens show for `CC1CCN(C(=S)NC(=O)c2cccc([N+](=O)[O-])c2)CC1`?
hcDAF-12 act: -0.8; DAX1 inh-1: -0.3; ssDAF12 agonist: -0.8; DAX1 inh-2: -0.2; hgDAF12 agonist: 0.9; SMARCA2 activ: 8.6*; SMARCA2 act conf: -1.4; VP16 Luc act: 0.4

How did Oc1ccc2[nH]cc(CCc3ccccc3)c2c1-c1ccccc1 do in these assays?
hcDAF-12 act: -0.9; ssDAF12 agonist: -1.3; DAX1 inh-2: -0.8; hgDAF12 agonist: -2.5; SMARCA2 activ: -5.1

How did COc1ccc(C(=O)NCC(=O)N2CCN(c3ncccn3)CC2)cc1OC do in these assays?
hcDAF-12 act: -2.0; DAX1 inh-1: 0.6; ssDAF12 agonist: -1.0; DAX1 inh-2: -0.2; hgDAF12 agonist: 2.1; SMARCA2 activ: 8.0*; SMARCA2 act conf: 3.8; VP16 Luc act: -0.7

What do the screens show for `COc1ccc(CN(C(=O)c2cc3ccccc3oc2=O)C2CCS(=O)(=O)C2)cc1` (centres undefined)?
hcDAF-12 act: 2.5; DAX1 inh-1: 1.0; ssDAF12 agonist: -0.7; DAX1 inh-2: -0.3; hgDAF12 agonist: 0.7; SMARCA2 activ: 2.5

Results for COC(=O)c1ccc(COC(=O)CNC(=O)C2CCCCC2)cc1 ?
hcDAF-12 act: 0.4; DAX1 inh-1: -0.3; ssDAF12 agonist: -0.9; DAX1 inh-2: 0.7; hgDAF12 agonist: -1.4; SMARCA2 activ: -2.0

Results for CCCCN(CC)S(=O)(=O)c1ccc(C(=O)Nc2nnc(CSC)o2)cc1 ?
hcDAF-12 act: 0.1; DAX1 inh-1: 0.5; ssDAF12 agonist: -0.3; DAX1 inh-2: -1.2; hgDAF12 agonist: 1.4; SMARCA2 activ: -5.0

What do the screens show for `C=CCNc1ccc(C(=O)O)cc1`?
hcDAF-12 act: -1.2; DAX1 inh-1: -0.7; ssDAF12 agonist: -0.9; DAX1 inh-2: -0.1; hgDAF12 agonist: -0.7; SMARCA2 activ: 9.7*; SMARCA2 act conf: 3.4; VP16 Luc act: -1.3

Results for Cc1onc(-c2c(F)cccc2Cl)c1C(=O)NC(=S)NC1CCS(=O)(=O)C1 (centres undefined) ?
hcDAF-12 act: 1.7; DAX1 inh-1: -0.3; ssDAF12 agonist: -1.0; DAX1 inh-2: -0.1; hgDAF12 agonist: -3.0; SMARCA2 activ: 15.5*; SMARCA2 act conf: 0.1; VP16 Luc act: 0.5

How did Cc1ccc(SCC(=O)NCC2COc3ccccc3O2)cc1 (centres undefined) do in these assays?
hcDAF-12 act: -0.9; DAX1 inh-1: 0.7; ssDAF12 agonist: -1.1; DAX1 inh-2: -0.5; hgDAF12 agonist: -0.6; SMARCA2 activ: -0.7

Results for COc1cccc(CN2CCC2(C)C(=O)Nc2ccc3c(c2)CCN3C(C)=O)c1F (centres undefined) ?
hcDAF-12 act: -3.0; ssDAF12 agonist: -1.8; DAX1 inh-2: -1.6; hgDAF12 agonist: 0.4; SMARCA2 activ: -0.8
